The source of these data is ChEMBL document CHEMBL3988442, “University of Dundee, Small-Polar-MMV Screening Library” (2021).

SMILES strings stand for the structures. Screen size: about 69,000 compounds; about 950 (1.4%) showed an effect of 50% or more. The full list was thinned out, with strong results kept by preference.

The assay deals with Mycobacterium tuberculosis. The assay is described as follows: Cornell M. t heat shock assay. Note: in the data most compounds retested in dose-response had high values. Format: functional, organism-based. Further details: dose or concentration left out as unconfirmed.
With `O=C(O)C(F)(F)F.O=C1[C@H]2CN(Cc3nccs3)C[C@H]2CN1c1ccsc1`, the “Percent Effect” value is 28.97%.

Turning to `O=C(O)Cn1ccc(=O)c2cc(Cl)ccc21`, the “Percent Effect” value was 63.91%.

As to `COc1ncc(CN(CCN(C)C)Cc2ccc(C)s2)cn1`, the “Percent Effect” value was -3.645%.

Turning to `Cc1nc(CN2CCOCC3(CCN(c4cnccn4)CC3)C2)cs1.O=C(O)C(F)(F)F`, the “Percent Effect” value is on record as -3.315%.

`COCC1CN(c2ccncn2)Cc2cnn(CC3CCCC3)c21.O=C(O)C(F)(F)F.O=C(O)C(F)(F)F` (stereo not drawn): the “Percent Effect” value amounted to 3.159%.

For `CC(C)N(C)CC(=O)Nc1ccc(-n2ccc(C(N)=O)n2)cc1`, the “Percent Effect” value is listed as 4.536%.

Turning to `CNC(=O)[C@H]1CO[C@H]2CCN(c3ncc(F)cn3)C[C@H]2C1.O=C(O)C(F)(F)F`, the “Percent Effect” value came to -11.38%.

As for `COC(=O)C1CCN(C(=O)c2nnc3ccc(Cl)cc3n2)CC1`, the “Percent Effect” value worked out at 26.61%.

For the molecule `Cc1ccc2c(n1)N(CCn1cccn1)CCN(C1CCOCC1)C2.O=C(O)C(F)(F)F.O=C(O)C(F)(F)F`, the “Percent Effect” value worked out at -10.35%.

As for `Cc1nnc(N2CC[C@H]3C[C@H](C(=O)N4CCOCC4)O[C@H]3C2)s1.O=C(O)C(F)(F)F`, the “Percent Effect” value is 5.897%.

Turning to `O=C(NCCc1ccccc1)NCC(O)c1cccs1` (stereo not drawn), the “Percent Effect” value was found to be 20.6%.

Turning to `Cc1cnc(CN(C)C2CCN(CC(=O)N(C)c3nccs3)C2)o1` (stereo not drawn), the “Percent Effect” value is 15.65%.

With `Cc1nc(CN2CCC23CCN(Cc2ccoc2)CC3)cs1`, the “Percent Effect” value was determined as 94.23%.

`CCc1ccc(CN(C)Cc2nc(-c3cnccn3)no2)nc1`: the “Percent Effect” value is listed as 20.61%.

Turning to `CN(Cc1cn2c(n1)CN(c1ncc(F)cn1)CC2)Cc1ccco1.O=C(O)C(F)(F)F.O=C(O)C(F)(F)F`, the “Percent Effect” value stood at 8.494%.

On to `Cc1nc2c(c(NCc3ccc(-c4ccccn4)s3)n1)CCNCC2`, for which the “Percent Effect” value is -21.22%.

For the molecule `O=C(N[C@H]1CCCC[C@@H]1O)c1cccc(-c2nc3ccccc3[nH]2)c1`, the “Percent Effect” value came out at 55.91%.

In the case of `OCC(O)CN1CCc2onc(-c3ccc(C(F)(F)F)cc3)c2C1` (stereo not drawn), the “Percent Effect” value turned out to be 97.28%.

As for `CCCn1ncc(-c2ccnc(NC3CCSC3)n2)c1C` (stereo not drawn), the “Percent Effect” value is -0.2299%.

Turning to `CC(C)c1noc(CS(=O)(=O)Cc2nc(C(C)C)no2)n1`, the “Percent Effect” value turned out to be -44.125%.

Take `Cc1cc(N2CCCC(c3nccnc3N(C)C)C2)ncn1` (stereo not drawn): the “Percent Effect” value is on record as -16.62%.

As for `CC1(C)Cc2cc(-c3cncn3CCNC3CCS(=O)(=O)C3)ccc2O1.Cl` (stereo not drawn), the “Percent Effect” value amounted to 8.949%.

`COc1ccc(CC(=O)N2CCN(c3nccn3C)CC2)cc1.Cl`: the “Percent Effect” value is reported as 6.481%.

Turning to `CC(C)c1nnc2n1CCN(Cc1csc(-c3cnn(C)c3)n1)C2`, the “Percent Effect” value stood at 2.86%.

In the case of `c1ccc(-c2nc(CNCCn3cccn3)cs2)nc1`, the “Percent Effect” value came out at -25.33%.

With `CC(=O)Nc1ccc(OCc2noc(C(=O)N3CCCCCC3)n2)cc1`, the “Percent Effect” value is recorded as 51.07%.

Take `Cl.O=C(CCc1cccc(C2CCNCC2)n1)N1CCCCC1`: the “Percent Effect” value was -1.304%.

Turning to `CCCC(CNc1cc(C(C)C)nc2ccnn12)N(C)C` (stereo not drawn), the “Percent Effect” value was found to be 105.9%.

Regarding `O=C(O)C(F)(F)F.c1cnc(N2CCO[C@H]3[C@H](OCC4CC4)CC[C@@H]32)nc1`, the “Percent Effect” value is given as 10.71%.

`O=C(NC[C@]12COC[C@H]1CN(Cc1ccncc1)C2)c1ccco1.O=C(O)C(F)(F)F.O=C(O)C(F)(F)F`: the “Percent Effect” value is -3.617%.

As to `Cc1ccccc1C1CCN(CCn2cc(-c3nccs3)nn2)C1` (stereo not drawn), the “Percent Effect” value is 59.14%.

Turning to `Cc1ccc(-c2cn[nH]c2C2CCCN(c3ncccn3)C2)cc1` (stereo not drawn), the “Percent Effect” value came to -0.9903%.

Regarding `N#CC1CCCN(c2nc(-c3ccccc3)nc3c2CCNCC3)C1` (stereo not drawn), the “Percent Effect” value was -9.181%.

Consider `CCN(Cc1csc(C)n1)c1cccc(CO)c1`, for which the “Percent Effect” value worked out at -22.94%.

On to `Cc1nc[nH]c1C(=O)N1CCC2(CC1)CN(CCN(C)C)C(=O)O2`, for which the “Percent Effect” value is on record as 17.79%.

As for `CNc1cncc(C2CCCN2Cc2ccnc(C)n2)n1` (stereo not drawn), the “Percent Effect” value was -20.32%.

Consider `Cc1nc(C(C)NC(=O)NCc2nccn2CC(C)C)cs1` (stereo not drawn), for which the “Percent Effect” value is recorded as 0.1192%.

In the case of `COc1ccc(C)cc1CN1CCN(Cc2nccn2C)CC1`, the “Percent Effect” value was found to be 1.633%.

Turning to `O=C(O)C(F)(F)F.c1csc(CN2Cc3nccn3CC(Cn3cncn3)C2)c1` (stereo not drawn), the “Percent Effect” value was -12.15%.

`O=C(O)C(F)(F)F.O=C(c1cccnc1)N1CCc2ncnc(C3CCOC3)c2CC1` (stereo not drawn): the “Percent Effect” value was determined as 8.544%.

For `COCCN1CCCC2(CCC(=O)N2Cc2cccnc2)C1.O=C(O)C(F)(F)F` (stereo not drawn), the “Percent Effect” value is reported as -18.4%.

As for `CC(=O)N1CC2(CCNCC2)c2cc(Cl)ccc21.Cl`, the “Percent Effect” value is given as 3.682%.

In the case of `Cc1c[nH]nc1C1CCCN1Cc1ncc[nH]1.O=CO` (stereo not drawn), the “Percent Effect” value was -1.504%.

As for `Cc1cccc(CN2CCc3nnc(CN4CCCCC4)n3CC2)n1.O=C(O)C(F)(F)F.O=C(O)C(F)(F)F`, the “Percent Effect” value is on record as -5.727%.

For `c1cnn(CC2CCCCN2c2ncnc3ccsc23)c1` (stereo not drawn), the “Percent Effect” value is listed as -40.74%.

Regarding `CCOCC(=O)Nc1ccc(-n2ccc(C(N)=O)n2)cc1`, the “Percent Effect” value is listed as 15.42%.

As to `Cc1ccc(CNCc2nccn2C)c(OCC2CC2)c1`, the “Percent Effect” value is 39.25%.

Consider `Cc1noc(C)c1CN1C[C@@H]2COC[C@@H](CC(=O)N3CCCCO3)[C@@H]2C1.O=C(O)C(F)(F)F`, for which the “Percent Effect” value worked out at -4.663%.

For the molecule `COc1cc(NCC(c2ccccn2)N(C)C)ncn1` (stereo not drawn), the “Percent Effect” value is recorded as 7.48%.

In the case of `COc1cccc(CN2CCCCC2c2n[nH]cc2-c2cc(C)no2)c1.Cl` (stereo not drawn), the “Percent Effect” value turned out to be 13.26%.

Turning to `Cc1cccc(NC(=O)C2(n3cnnn3)CCCCC2)n1`, the “Percent Effect” value was -23.83%.

`CC(=O)N1CCCC1c1nnn2cc(NCc3cccnc3)ccc12.O=C(O)C(F)(F)F.O=C(O)C(F)(F)F` (stereo not drawn): the “Percent Effect” value stood at 27.19%.

In the case of `CC(=O)N1C[C@@H]2CC[C@H](C1)N(S(=O)(=O)c1ccc(F)cc1Cl)C2`, the “Percent Effect” value turned out to be 10.85%.

Regarding `CCC1=N[C@@]2(CC[C@@H]3CN(CC4CC4)C[C@@H]32)C(=O)N1C.O=C(O)C(F)(F)F`, the “Percent Effect” value is 5.845%.

Consider `CN(CCCc1cc(-c2ccc(F)cc2)n(C)n1)CC(N)=O`, for which the “Percent Effect” value is 51.67%.

In the case of `CCCc1cc(=O)[nH]c(-n2nc(C3CC3)cc2N)n1`, the “Percent Effect” value is listed as 101.7%.

On to `COCCN1CC[C@@H]2OC[C@H](C(=O)NCc3cccs3)C[C@@H]2C1.O=C(O)C(F)(F)F`, for which the “Percent Effect” value is -7.487%.

Take `Cc1cccc(N2CCc3ncc(CNS(C)(=O)=O)n3CC2)n1.O=C(O)C(F)(F)F`: the “Percent Effect” value was determined as -36.69%.

For `Cc1noc(C)c1C(=O)N[C@@H]1CCC[C@@H](Oc2ccccc2)[C@@H]1O`, the “Percent Effect” value is listed as 10.41%.

For `Cc1nc(-c2ccc(Cl)cc2)n(CC(=O)NC(C)C)c(=O)c1CCO`, the “Percent Effect” value is 47.89%.

As to `Cc1ccc(CN(CCCn2ccnc2)Cc2c[nH]nc2C(C)(C)C)s1.O=C(O)CC(O)(CC(=O)O)C(=O)O`, the “Percent Effect” value was found to be 9.157%.

Turning to `CN1CCCCC1c1ncc2c(n1)CCN(Cc1ccc(F)cc1)C2` (stereo not drawn), the “Percent Effect” value was 35.62%.

On to `Clc1ccc(COCC2CCN(Cc3ccccn3)CC2)cc1.O=C(O)C(=O)O`, for which the “Percent Effect” value is on record as 53.14%.

Take `Cc1ccc(C(=O)Nc2cn[nH]c2)cc1`: the “Percent Effect” value is listed as -8.204%.

Consider `COc1ccc2nc(C)c(C(=O)NCCN3CCS(=O)(=O)CC3)cc2c1`, for which the “Percent Effect” value is recorded as 0.03382%.

Regarding `C1CCCN(CC2CCCN(Cc3noc(C4CC4)n3)C2)CC1` (stereo not drawn), the “Percent Effect” value was determined as 7.551%.

Turning to `CC/N=c1\nc(NCC)nc2n1C(O)(Nc1cc(C)ccc1C)CS2` (stereo not drawn), the “Percent Effect” value was found to be 7.529%.

On to `CN1CC[C@@H]2OC[C@H](C(=O)N(C)Cc3ccccn3)C[C@@H]2C1.O=C(O)C(F)(F)F.O=C(O)C(F)(F)F`, for which the “Percent Effect” value is 42.17%.

For `COc1ccc(-c2nnc(SC(C)C(=O)NCC(C)C)[nH]2)c(OC)c1` (stereo not drawn), the “Percent Effect” value was 21.58%.

For `CC(C)CN1CC[C@H](c2nnc(COc3ccc(F)cc3)o2)C1`, the “Percent Effect” value turned out to be 15.46%.

As to `Clc1ccc(OCCNC2(c3ccc(Br)cc3)CCOCC2)cc1`, the “Percent Effect” value worked out at 73.72%.

With `COCCn1c(-c2cccc(OC)c2)cnc1NC(=O)NCCC(C)C`, the “Percent Effect” value turned out to be 67.45%.

Turning to `CCCN1CCCC2(CCN(Cc3cncn3C3CCCC3)C2)C1=O` (stereo not drawn), the “Percent Effect” value stood at -6.674%.

In the case of `O=C(O)C(F)(F)F.c1cc(COC[C@H]2CCC[C@]23CNCCO3)ccn1`, the “Percent Effect” value is listed as 31.7%.

With `O=C(O)C(F)(F)F.O=C(c1ccsc1)N1C[C@H]2CCC[C@@]2(COCc2cccnc2)C1`, the “Percent Effect” value is -16.41%.

As for `O=C(Nc1ccccc1)N1C[C@H]2C[C@H](C(=O)N3CCCC3)[C@@H](C1)O2`, the “Percent Effect” value is listed as -25.79%.

Take `O=C(O)CC(O)(CC(=O)O)C(=O)O.O[C@@]1(c2ccccn2)CC[C@H]2CN(Cc3ccccn3)C[C@H]21`: the “Percent Effect” value was determined as 3.038%.

Turning to `CN(C)c1ccc(NC(=O)NCC2CCOC2)cn1` (stereo not drawn), the “Percent Effect” value is listed as 74.68%.

`COc1cccc(CN2CCCC2c2cncc(Nc3nncs3)n2)c1` (stereo not drawn): the “Percent Effect” value amounted to 104.6%.

In the case of `Cc1nc(CN2C(=O)CCC23CCN(Cc2ccco2)CC3)cs1`, the “Percent Effect” value is 5.099%.

On to `Cc1nn(C)c2nc(-c3ccccn3)nc(NC[C@@H]3CCCO3)c12`, for which the “Percent Effect” value is on record as 93.55%.

On to `c1ccc(-c2nc(SCc3nnc(C4CC4)o3)n[nH]2)nc1`, for which the “Percent Effect” value was found to be 78.14%.

Turning to `O=C(c1cccnc1Oc1ccc(Cl)cc1)N1CC[C@@H](O)C1`, the “Percent Effect” value turned out to be 54.07%.

`Cc1cnccc1NC(=O)CCc1ccsc1`: the “Percent Effect” value amounted to -21.59%.

With `COCC1CN(CC2CC2)Cc2nn(CC3CC3)cc21.O=C(O)C(F)(F)F` (stereo not drawn), the “Percent Effect” value was -19.88%.

Take `NC(=O)C(NC(=O)c1ccc(NC2CC2)nc1)c1ccccc1` (stereo not drawn): the “Percent Effect” value is recorded as -7.076%.

Consider `Cc1ccc(CN2CCC(O)(Cn3ccc4ncccc43)CC2)o1.Cl`, for which the “Percent Effect” value came to -13.38%.

On to `O=C(O)C(F)(F)F.O=C(O)C(F)(F)F.O=C(O)C(F)(F)F.c1cncc(CN2CCC3(COCCN(C4CCOCC4)C3)C2)c1` (stereo not drawn), for which the “Percent Effect” value is on record as -18.23%.
